Source: PubChem BioAssay (NCATS)
Inconclusive results are not listed. Activity calls are given as the source filed them. The call rests on the fitted dose curve; in most records, active means well fitted curve in the direction sought with a large enough effect; inconclusive means small, poorly fitted or top-dose-only effect, or another doubt; inactive means no such curve, though single readings can be large; an effect the other way counts as inactive or inconclusive.

Columns and labels:
[1] = target: Glutathione peroxidase 1 (Homo sapiens) (UniProt P07203); assay: Primary qHTS Assay for Inhibitors of Recombinant Selenoprotein Glutathione Peroxidase 1 (GPX1) (AID 1845191); further: nearly all actives have a fitted effect of over 65% in size; further: potency means the concentration at half of the fitted maximal effect
Procedure, shortened: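 NADPH consumption tracked by fluorescence at 340/450 nm between t=0 and t=15 min, room temperature. Final mix: 10 nM GPX1, 100 nM glutathione reductase, 1 mM GSH, 0.5 mM NADPH, 0.5 mM cumene hydroperoxide, 0.01% BSA; 30 min compound–enzyme preincubation.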

[2] = target: Phospholipid hydroperoxide glutathione peroxidase GPX4 (Homo sapiens) (UniProt P36969); assay: Primary qHTS Assay for Inhibitors of Recombinant Selenoprotein Glutathione Peroxidase 4 (GPX4) (AID 1845192); further: nearly all actives have a fitted effect of over 65% in size; further: potency means the concentration at half of the fitted maximal effect
Procedure, shortened: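 NADPH consumption followed by fluorescence at 340/450 nm, t=0 and after 15 min at room temperature. Reaction started with cumene hydroperoxide (0.5 mM final) after 30 min compound–GPX4 preincubation; final 200 nM GPX4, 100 nM GR, 1 mM GSH, 0.5 mM NADPH.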

[3] = target: Luciferin 4-monooxygenase (Photinus pyralis) (UniProt P08659); assay: Primary firefly luciferase (FLuc) qHTS assay for identification of artifact compounds. (AID 1845220); further: nearly all actives have a fitted effect of over 60% in size
Procedure, shortened: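 FLuc 10 nM; luciferin 10 uM; ATP 10 uM; Tris-acetate pH 7.6, Mg-acetate 10 mM; 15 min RT preincubation; 5 min reaction; luminescence.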

[4] = Primary fluorescence-based thiol-reactive (MSTI) qHTS assay for identification of artifact compounds. (AID 1845221);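 further: series mostly up to about 54 µM; thiol-reactive compounds lower the probe fluorescence signal; nearly all actives have a fitted effect of over 65% in size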
Procedure, shortened: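 Probe: MSTI 4 uM, PBS pH 7.4, 2% DMSO. Incubation 1 h, RT, light-protected. Readout fluorescence 525/598 nm.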

[5] = Primary redox qHTS assay for identification of artifact compounds. (AID 1845223)
Procedure, shortened: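 Redox-cycling detection via DTT (250 uM final) oxidation coupled to Amplex Red (25 uM)/HRP (250 mU/mL) in HBSS. 15 min preincubation plus 30 min after DTT, room temperature. Ex/Em 525/598 nm; 4-parameter Hill fit against DMSO and 10 uM DA3003.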

[6] = tested on: Nanoluciferase (engineered Oplophorus gracilirostris luciferase); assay: Primary Nanoluciferase (NLuc) qHTS assay for identification of artifact compounds. (AID 1845222); further: potency means the concentration at half of the fitted maximal effect
Procedure, shortened: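 NLuc from S16 cell medium (1:55) plus test compounds, 15 min, room temperature. Luminescence after Nano-Glo (1:100) addition, 5 min.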

Measured: Potency

Phospholipid hydroperoxide glutathione peroxidase GPX4 (Homo sapiens), sequence (P36969 whole entry, looked up): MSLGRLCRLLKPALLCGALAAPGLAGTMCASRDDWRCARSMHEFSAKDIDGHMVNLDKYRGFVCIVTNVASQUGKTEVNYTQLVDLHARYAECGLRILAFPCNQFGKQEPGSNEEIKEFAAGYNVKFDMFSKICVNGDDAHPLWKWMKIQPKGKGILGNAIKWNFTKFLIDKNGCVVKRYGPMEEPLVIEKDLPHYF
Glutathione peroxidase 1 (Homo sapiens), sequence (P07203 whole entry, looked up): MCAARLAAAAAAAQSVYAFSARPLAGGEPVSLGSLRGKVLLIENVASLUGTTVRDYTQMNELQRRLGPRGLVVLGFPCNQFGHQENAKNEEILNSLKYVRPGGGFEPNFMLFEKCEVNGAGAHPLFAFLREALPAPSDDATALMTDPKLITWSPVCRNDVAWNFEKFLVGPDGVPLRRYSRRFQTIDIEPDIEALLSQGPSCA

COc1ccccc1N1CCN(CC(C(=O)NC(C)(C)C)c2ccccc2)CC1 (stereo not drawn)
inactive: [1] | [2] | [3] | [4] | [5]

O=C(NCC1(N2CCN(c3ccccc3)CC2)CCOCC1)c1cccnc1Sc1ccccc1
inactive: [1] | [2] | [3] | [4] | [5]

CC(C)OC(=O)N1CCC(Oc2ncnc3c2cnn3-c2ccc(S(C)(=O)=O)cc2F)CC1
inactive: [1] | [2] | [3] | [4] | [5]

COc1cc(CCC2=NN=C(NC(=O)c3ccc(N4C[C@@H](C)N[C@@H](C)C4)cc3)C2)cc(OC)c1
inactive: [1] | [2] | [3] | [4] | [5]

C=C1[C@@H](OC(C)=O)CC[C@@]2(C)[C@@H](OC(C)=O)[C@H](OC(C)=O)C3=C(C)C[C@H](OC(=O)C(C)CC)[C@@H]([C@@H](OC(C)=O)[C@H]12)C3(C)C (stereo partly drawn)
inactive: [1] | [2] | [3] | [6]

CC(C)CC(=O)c1c(O)cc2c(c1O)C(CC(C)C)C1=C(O2)C(C)(C)C(=O)C(C)(C)C1=O (stereo not drawn)
inactive: [1] | [2] | [3] | [6]

Cc1cc(Nc2nc(-c3ccccc3)nc3ccccc23)n[nH]1
inactive: [1] | [2] | [3] | [4] | [5]

COc1ccccc1N1CCN(CC[C@@](C)(C(=O)C2CCCCC2)c2ccccc2)CC1
inactive: [1] | [2] | [3] | [4] | [5]

Cc1ccc(NC(=O)C(C)C)cc1C1CCN(Cc2ccc(Oc3ccc(F)c(F)c3)cc2)CC1
inactive: [1] | [2] | [3] | [6]

Cc1nnc(-c2ccc(-c3ccc(C(=O)Nc4ccc(O)c(N5CCN(C)CC5)c4)cc3)c(C)c2)o1
active: [6] 1.51 µM
inactive: [1] | [2] | [3]

COc1ccc2c(c1)C(C(=O)N(Cc1ccc(N(C)C)cc1)c1ccc(C(C)C)cc1)CCC2 (stereo not drawn)
inactive: [1] | [2] | [3] | [6] | [5]

COc1cc(-c2cn(C3CCc4c(F)cccc4N(CC(F)(F)F)C3=O)nn2)ccc1-n1cnc(C)c1 (stereo not drawn)
inactive: [1] | [2] | [3] | [6] | [5]

CC(C)c1cccc(C(C)C)c1NC(=O)Nc1ccc(Sc2ccc([N+](=O)[O-])cc2)cc1
inactive: [1] | [2] | [3] | [6] | [5]

COC(=O)C[C@H]1[C@]2(C)C3=C(C)[C@H](c4ccoc4)C[C@H]3O[C@@H]2[C@H](O)C2[C@](C)(C(=O)OC)C=CC(=O)[C@@]21C (stereo partly drawn)
inactive: [1] | [2] | [3] | [6] | [5]

O=[N+]([O-])c1ccc(Oc2ccc3c(c2)CCC(c2ccccc2)O3)nc1 (stereo not drawn)
inactive: [1] | [2] | [3] | [6] | [5]

CC1CCCC(O)CC(=O)c2c(O)cc(O)cc2CC(=O)O1 (stereo not drawn)
inactive: [1] | [2] | [3] | [6] | [5]

CN1CCN(c2ccc(Nc3cc(-c4cccc(-n5ccc6cc(C7CC7)cc(F)c6c5=O)c4CO)cn(C)c3=O)nc2)CC1
inactive: [1] | [2] | [3] | [6] | [5]

CCC/C=C/C=C/C1CC(O)C2(O)C(=O)OCC12 (stereo not drawn)
inactive: [1] | [2] | [3] | [6]

O=C(NS(=O)(=O)c1ccc(Br)s1)c1ccc(Cl)cc1Cl
active: [6] 6.75 µM
inactive: [1] | [2] | [3] | [5]

Cc1[nH]c2ccc(F)cc2c1-c1nc2c3cccnc3c3ncccc3c2[nH]1
inactive: [1] | [2] | [3] | [6]

C=C(C(=O)O)[C@@H]1CC=C(CCC(C)=O)[C@@H](C)CC1
inactive: [1] | [2] | [3] | [6] | [5]

OC1CCC(Nc2nc(-c3ccccc3)nc3[nH]ccc23)CC1 (stereo not drawn)
inactive: [1] | [2] | [3] | [6] | [5]

C=CC(=O)N1CCN(C(=O)CNc2cc(-c3ccccc3Cl)c(Cl)cc2OC)CC1
inactive: [1] | [2] | [3] | [6] | [5]

O=C1Nc2ccccc2-c2nc3ccccc3c(=O)n2-c2c(O)cccc21
inactive: [1] | [2] | [3] | [6]

NC(=O)N1CCC(CC(=O)N2CCC(C3c4ncc(Br)cc4CCc4cc(Cl)cc(Br)c43)CC2)CC1 (stereo not drawn)
inactive: [1] | [2] | [3] | [6] | [5]

COc1cccc(NCCC2(c3ccccc3)CC(C)(C)OC(C)(C)C2)c1
inactive: [1] | [2] | [3] | [6] | [5]

COc1ccc([C@H](Cc2ccncc2)c2ccccc2)cc1OC1CCCC1
inactive: [1] | [2] | [3] | [6] | [5]

CN(C)c1cccc(Oc2cnc(Nc3cccc(O)c3)nc2)c1
inactive: [1] | [2] | [3] | [6] | [5]

O=C(O)CCc1nccc2c1[nH]c1ccccc12
inactive: [3] | [6] | [5]
active: [1] 25.5 µM | [2] 22.7 µM

COc1cc2c(c(OC)c1CC=C(C)C)C[C@H](c1ccc(O)c(CC=C(C)C)c1O)CO2
inactive: [1] | [2] | [3] | [6] | [5]

C=C(C(=O)OC[C@H]1O[C@@H](OC(=O)/C=C/c2ccccc2)[C@H](O)[C@@H](O)[C@@H]1O)C(O)CO (stereo partly drawn)
inactive: [1] | [2] | [3] | [6] | [5]

CCOc1cn(-c2ccc(F)cc2C)nc1C(=O)Nc1ccc(Oc2ccnc3cc(OC)c(OC)cc23)c(F)c1
inactive: [1] | [2] | [3] | [6] | [5]

C#CCNCc1cc2cc(OCc3ccccc3)ccc2[nH]1
inactive: [1] | [2] | [3] | [6] | [5]

COc1ccc(CNc2nc(N(CCO)CCO)nc3c2ncn3C(C)C)cc1
inactive: [1] | [2] | [3] | [6]

CC1CCCC[C@H]2C(=O)C=C[C@H](O)[C@@H]2CC(=O)O1 (stereo partly drawn)
inactive: [1] | [2] | [3] | [6] | [5]

CNC(=O)c1ccc2c(c1)CCO[C@H]2CCN1CCN(c2ccc(OC)cc2)CC1
inactive: [1] | [2] | [3] | [6] | [5]

OC1C=C2C3CN(Cc4cc5c(cc43)OCO5)C2CC1O (stereo not drawn)
inactive: [1] | [2] | [3] | [6] | [5]

Cc1cc(F)ccc1[C@H]1C[C@@H](N2CCN3C(=O)CC[C@H]3C2)CCN1C(=O)N(C)[C@H](C)c1cc(C(F)(F)F)cc(C(F)(F)F)c1
inactive: [1] | [2] | [3] | [6] | [5]

C/C1=C/CCC2=CC(OC2=O)C(C)(C)/C=C/C1=O (stereo not drawn)
inactive: [1] | [2] | [3] | [6] | [5]

CC(C)(O)/C=C/C(=O)[C@](C)(O)[C@H]1[C@H](O)C[C@@]2(C)[C@@H]3CC=C4[C@@H](C[C@H](O[C@@H]5O[C@H](CO)[C@@H](O)[C@H](O)[C@H]5O)C(=O)C4(C)C)[C@]3(C)C(=O)C[C@]12C
inactive: [1] | [2] | [3] | [6] | [5]

CC(C)(C)OC(=O)c1ncn2c1C(C)(C)Nc1ccccc1-2
inactive: [1] | [2] | [3] | [6] | [5]

C=C[C@@]1(C)CCC2C(=CCC3[C@]2(C)CCC[C@@]3(C)C(=O)O)C1 (stereo partly drawn)
inactive: [1] | [2] | [3] | [6]

CC(=O)OC1C(O)CC2(C)C(CCC3(C)C2CC=C2C4C5(CCC(CO[C@@H]6O[C@H](CO)[C@@H](O)[C@H](O)[C@H]6O)(OC5=O)C4(C)O)C(O)CC23C)C1(C)C (stereo partly drawn)
inactive: [1] | [2] | [3] | [6]

Cc1cc(C)c2c(c1)C(N(Cc1cc(C(F)(F)F)cc(C(F)(F)F)c1)c1nnn(C)n1)CCCN2CC1CCC(C(=O)O)CC1 (stereo not drawn)
inactive: [1] | [2] | [3] | [6] | [5]

O=c1nc(-c2ccccn2)sc2ccccc12
inactive: [1] | [2] | [3] | [6] | [5]

CN1CC[C@@H](c2c(O)cc(O)c3c(=O)cc(-c4ccc(C(F)(F)F)cc4Cl)oc23)[C@@H]1CO
inactive: [1] | [2] | [3] | [6]

C=C1C(=O)O[C@@H]2C[C@H](C)[C@@H]3CC(=O)[C@H](O)[C@@]3(C)C[C@H]12
inactive: [1] | [2] | [3] | [6] | [5]

C/C=C/[C@@H]1C=C[C@@H]2C[C@H](C)CC[C@H]2[C@]1(C)/C(O)=C1/C(=O)[C@@H](CO)N(C)C1=O
inactive: [1] | [2] | [3] | [6]

CC1(C(=O)Nc2ccc(F)nc2)CCCN1c1nc(Nc2cc(C3CC3)[nH]n2)c2cccn2n1 (stereo not drawn)
inactive: [1] | [2] | [3] | [6] | [5]

Clc1ncoc1-c1c[nH]c2ccccc12
inactive: [1] | [2] | [3] | [6] | [5]

O=C(NO)c1cnc(N2CCN(S(=O)(=O)c3ccc4ccccc4c3)CC2)nc1
inactive: [1] | [2] | [3] | [6] | [5]

Cn1cc(C2=C(c3coc4ccccc34)C(=O)NC2=O)c2cc(Br)ccc21
inactive: [1] | [2] | [3] | [6] | [5]

Cn1c(CO)c(-c2ccccc2)c2cc([N+](=O)[O-])ccc21
inactive: [1] | [2] | [3] | [6] | [5]

COc1cc(CCO)ccc1O[C@@H]1O[C@H](CO)[C@@H](O)[C@H](O)[C@H]1O
inactive: [1] | [2] | [3] | [6] | [5]

CC(C)=C[C@@H]1[C@H](CO[C@@H]2O[C@H](CO)[C@@H](O)[C@H](O)[C@H]2O)C1(C)C
inactive: [1] | [2] | [3] | [6] | [5]

COc1ccc(C2Oc3c(OC)cc(CCCO)cc3C2COC2OC(CO)C(O)C(O)C2O)cc1OC (stereo not drawn)
inactive: [1] | [2] | [3] | [6] | [5]

Cc1ccc(N2CCN(CCC3NC(=O)c4ccccc43)CC2)cc1C (stereo not drawn)
inactive: [1] | [2] | [3] | [6] | [5]
